hcDAF12 agonist – H. contortus DAF-12 activation, primary screen; HEK293 hcDAF-12 lit1-tk-luc reporter, luminescence; 0% DMSO, 100% Δ7-dafachronic acid; activation, % at 6.8 µM; 370,000 tested, 1.4% active;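 active means activation above the mean of all tested compounds plus 3 SD, cut at about 5.5% in these data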;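 further: 100% = response to 3 µM Δ7-dafachronic acid high control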
SMARCA2 activ – activators of SMARCA2 function | MG213 cells, MMTV-luciferase reporter, dexamethasone, overnight | activation, % at 9.1 µM | 370,000 tested, 1% active; in the data active means activation above about 7.8%;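 further: 0% = vehicle wells and 100% = reference activator wells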
ssDAF12 agonist – activates DAF-12 receptor from parasite S. stercoralis | HEK293 ssDAF-12/GRIP1 lit1-tk-luc reporter, luminescence; % of 3 µM dafachronic acid response | activation, % at 6.8 µM | 370,000 tested, 1% active;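 active means activation above the mean over all tested compounds plus 3 SD, cut at about 0.9% in these data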;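 further: 0% = DMSO-only wells and 100% = 3 µM delta7-dafachronic acid wells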
hgDAF12 agonist – activates the H. glycines DAF-12 receptor ligand-binding domain | activation, % at 6.8 µM | HEK293 GAL4-hgDAF12 UAS-luciferase reporter, agonist luminescence; normalized to butyrate control | 370,000 tested, 1.8% active;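 active means activation above a cutoff set at the mean of all screened compounds plus 3 SD, cut at about 10% in these data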;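 further: 0% = DMSO wells and 100% = sodium butyrate wells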
DAX1 inh-1 – NR0B1 (DAX1) inhibition | HEK293 Gal4-DAX1 luciferase reporter, luminescence | inhibition, % at 6.75 µM | 340,000 tested, 0.99% active | AID 504766;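 active means inhibition above the mean over all tested compounds plus 3 SD, cut at about 4.2% in these data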;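 further: 0% = DAX1-transfected cells with DMSO and 100% = empty-vector control cells with DMSO; inhibition shows as a rise in luminescence from relieved DAX1 repression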
Target sequence (P51843 207-470 limits assumed): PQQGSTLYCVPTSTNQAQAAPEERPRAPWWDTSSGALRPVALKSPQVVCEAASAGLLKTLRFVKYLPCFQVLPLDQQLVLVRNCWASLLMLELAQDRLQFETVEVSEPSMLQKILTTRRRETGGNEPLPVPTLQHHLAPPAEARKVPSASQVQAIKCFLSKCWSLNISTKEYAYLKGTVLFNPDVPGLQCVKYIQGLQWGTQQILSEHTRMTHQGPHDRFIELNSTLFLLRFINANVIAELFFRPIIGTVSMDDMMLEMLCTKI
DAX1 inh-2 – DAX1 (NR0B1) inhibition, primary screen; 370,000 tested, 1.1% active; HEK293T StAR-luciferase reporter, SF-1/DAX-1 repression relief; inhibition, % at 6.8 µM;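 active means inhibition above the mean over all tested compounds plus 3 SD, cut at about 3.6% in these data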;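 further: 0% = DAX-1 cells with DMSO and 100% = cells lacking DAX-1 with DMSO; higher inhibition means more luminescence from relief of DAX-1 repression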
LXRb hcDAF ctr – counter-screen for hcDAF-12 agonists: agonists of human LXR-beta; shares compounds with hcDAF12 agonist; HEK293 Gal4-LXR tk-luc reporter, luminescence, 24 h; normalized: DMSO 0%, positive control 100%; activation, % at 6.8 µM; 3,400 tested, under 10 active; AID 743027;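 active means mean percent activation of the reporter above a cutoff set as the average over tested compounds plus their standard deviation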
hcDAF12 conf – confirmation of H. contortus DAF-12 agonists; activation, % at 6.8 µM; shares compounds with hcDAF12 agonist; AID 743032; HEK293 hcDAF-12 lit1-tk-luc reporter, luminescence; % of Δ7-dafachronic acid response; 3,400 tested, 61% active;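 active means mean activation across triplicate tests above the threshold derived from the earlier primary screen, cut at about 5.5% in these data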;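 further: 0% = DMSO only wells and 100% = 3 µM Δ7-dafachronic acid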
* = called active by the depositor; / = not tested or not shown. This is a sample that favours compounds with a hit; in the whole collection about 4.8% have one here.

SMILES | hcDAF12 agonist | SMARCA2 activ | ssDAF12 agonist | hgDAF12 agonist | DAX1 inh-1 | DAX1 inh-2 | LXRb hcDAF ctr | hcDAF12 conf
COc1cccc(N2CCN(C(=S)NCc3ccco3)CC2)c1 | -0.6 | -2.5 | -1.1 | -0.9 | 0.8 | -0.1 | / | /
O=[N+]([O-])c1ccccc1NCCNS(=O)(=O)c1ccc(Cl)cc1 | -0.8 | -0.3 | -1.5 | 1.3 | -0.2 | -0.5 | / | /
COc1ccccc1C(=O)N/C(N)=N/c1nc2ccccc2o1 | 7.0* | 5.8 | 1.1* | 3.9 | 0.4 | 0.8 | 0.5 | 8.6*
CCN(CC)CCn1c(=N)n(CC(=O)c2ccc(Br)s2)c2ccccc21 | 4.9 | -0.8 | -0.5 | -1.0 | / | 0.9 | / | /
COCCn1c(SCC(=O)Nc2cc(C)on2)nc2c([nH]c3ccccc32)c1=O | 1.6 | -3.1 | -0.7 | 1.5 | -0.1 | -0.4 | / | /
Cc1ccc(Cl)cc1N1CCN(C(=O)c2cc3c(=O)n(C)c4ccccc4c3n2C)CC1 | -2.4 | 0.4 | -0.5 | -1.2 | -0.6 | -0.4 | / | /
COc1cc(C(=O)NCc2ccc(OCCN(C)C)cc2)cc(OC)c1OC | -1.0 | -7.2 | -0.1 | 1.1 | 0.3 | -0.1 | / | /
COc1ccc2nc(N3C(=O)C(O)=C(C(=O)c4ccco4)C3c3ccc(C)o3)sc2c1 (stereo not given) | 0.9 | 2.1 | -0.4 | 6.2 | 2.1 | 1.1 | / | /
Cn1c(=N)n(CC(=O)c2ccc(Br)s2)c2ccccc21 | 14.5* | 4.6 | 2.8* | 11.6* | 3.8 | 3.0 | 1.6 | 16.3*
COc1ccc(NC(=O)O/N=C/c2ccc(N(C)C)cc2)cc1 | -0.1 | 7.1 | -0.2 | 6.9 | 0.1 | 1.2 | / | /
Cc1noc(C(=O)Nc2ccc3c(c2)OCO3)c1Cl | 6.7* | 1.5 | 0.7 | 7.9 | 2.0 | 2.8 | 0.3 | 5.5
CC(C)=NNc1nc(-c2ccccc2)cs1 | 7.2* | 1.8 | 0.5 | 5.5 | 1.8 | 0.4 | 0.1 | 2.1
Cc1ccc(OCc2cc(C(=O)N(C)CCc3ccccn3)no2)cc1C | 7.3* | -0.1 | -0.3 | 8.7 | 0.4 | 1.6 | 0.4 | 2.9
COc1ccc(C(=O)Nc2sc(C)c(C)c2CN2CC(C)OC(C)C2)cc1 (stereo not given) | 8.9* | 4.3 | 0.1 | 10.7* | 3.1 | 3.9* | 0.0 | 4.1
CN(C)C(CNC(=O)CCS(=O)(=O)c1ccccc1)c1ccccc1 (stereo not given) | 8.9* | -1.2 | 0.5 | 3.9 | 0.4 | -0.2 | -0.1 | 7.1*
CC(C)(C)NC(=O)c1nc2ccccc2s1 | -0.1 | -0.8 | -1.4 | 1.4 | 0.9 | -0.3 | / | /
COc1ccc2nc(NC(=O)c3ccccc3-c3ccccc3C(=O)O)sc2c1 | -1.5 | -2.6 | -0.3 | -2.0 | 3.5 | 0.0 | / | /
O=C(Nc1ccc2c(c1)OCCO2)c1cccc2nc3ccccc3nc12 | -1.9 | 2.6 | -1.8 | 3.3 | 0.3 | -1.0 | / | /
Nc1cccc(-c2nc3ccccc3[nH]2)c1 | 8.0* | 4.0 | -1.2 | 7.7 | 1.4 | 2.3 | 0.3 | 5.3
Cc1cc(-c2ccccc2)n(-c2ccc(C(N)=O)cc2)n1 | -3.5 | -0.7 | -0.7 | 0.4 | 0.2 | -0.3 | / | /
Clc1ccccc1-c1nc(-c2ccc(Br)o2)no1 | 15.1* | 2.5 | 3.5* | 21.5* | 5.6* | 2.1 | 2.1 | 17.6*
COc1cc2c(C(=O)N3CCN(c4cccc(Cl)c4)CC3)cn(C)c(=O)c2cc1OC | -0.1 | 1.6 | -1.1 | -1.5 | -0.2 | 0.0 | / | /
Cc1ccc(C)c(NCC(=O)c2ccc(Cl)cc2)c1 | 7.1* | 5.6 | 0.7 | 12.4* | -1.1 | 0.5 | -0.2 | 0.7
CC(C)(C)c1ccc(C(=O)NCCc2ccccc2)cc1 | 6.6* | 3.5 | 0.7 | 11.4* | -1.0 | 2.6 | 2.1 | 11.7*
O=C(Nc1cccnc1)c1ccc(COc2cc(Cl)ccc2Cl)o1 | -3.5 | -0.2 | -1.7 | -1.6 | -1.6 | -0.9 | / | /
N#C/C(=C\c1ccc(OCCN2CCOCC2)cc1)C(=O)Nc1ccccc1 | -0.8 | 3.5 | -1.1 | -1.3 | 0.6 | -1.1 | / | /
Clc1ccccc1OCc1nc(-c2ccc(Br)o2)no1 | 6.7* | 1.4 | -0.5 | 2.5 | -0.1 | 1.4 | -0.1 | 3.0

Screens as filed in PubChem BioAssay.
